PP1 inh: PP1-alpha phosphatase inhibitors, primary screen, counter-screen for PP5 inhibitor project, biochemical, fluorescence, OMFP substrate, single point. Serine/threonine-protein phosphatase PP1-alpha catalytic subunit (Homo sapiens), P62136. purified PP1alpha. inhibition, % at 6.7 µM. 320,000 compounds, 0.9% hits. AID 2235, 2010;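 active = inhibition above the mean inhibition of all tested compounds plus 3 SD, computed separately for each screening campaign, cut at about 15% in these data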
Calb FLC: C. albicans growth inhibition with fluconazole, primary screen, CaCi-2 strain, Alamar Blue fluorescence. AID 1979, 2009. 300,000 compounds, 0.57% hits. growth inhibition, % (no concentration beside the values). C. albicans CaCi-2 (fluconazole-resistant clinical isolate) + fluconazole, 48 h;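 active = growth inhibition above about 58% in most replicates, limit read from the data, passing the limit was not always enough; inconclusive = exactly half the replicates above a set limit; inactive = most replicates below a set limit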;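 note: all wells also contain fluconazole at 8 µg/ml as a sub-toxic cotreatment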
CSC inhib: cancer stem cell viability inhibitors, primary screen, luminescence; 300,000 compounds, 1.1% hits; cancer stem cell-like cells viability; AID 2717, 2010; inhibition, % at 7.5 µM; in the data active = inhibition above about 75%; inconclusive = no clear call, values can overlap the other calls; tested in HMLE shEcad cells
ALR inh: inhibitors of human ALR sulfhydryl oxidase, primary screen, biochemical, H2O2 detection, HRP-luminol luminescence, single point; FAD-linked sulfhydryl oxidase ALR (Homo sapiens), P55789; purified ALR, DTT oxidation; AID 485317, 2010; inhibition, % (no concentration beside the values); 290,000 compounds, 3.8% hits;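 active = mean replicate inhibition above about 79%, with every replicate also reaching it, limit read from the data; inconclusive = only one of the two criteria met; inactive = mean below limit and not every replicate reaching it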
PP5 primary: PP5 phosphatase inhibitors, primary screen, biochemical, fluorescence | Serine/threonine-protein phosphatase 5 (Homo sapiens), P53041 | purified PP5c, OMFP substrate fluorescence | inhibition, % at 6.7 µM | 320,000 compounds, 0.18% hits;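 active = inhibition above the campaign's mean inhibition across all tested compounds plus 3 SD, cut at about 9.5% in these data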
Target sequence (P53041 whole entry, looked up): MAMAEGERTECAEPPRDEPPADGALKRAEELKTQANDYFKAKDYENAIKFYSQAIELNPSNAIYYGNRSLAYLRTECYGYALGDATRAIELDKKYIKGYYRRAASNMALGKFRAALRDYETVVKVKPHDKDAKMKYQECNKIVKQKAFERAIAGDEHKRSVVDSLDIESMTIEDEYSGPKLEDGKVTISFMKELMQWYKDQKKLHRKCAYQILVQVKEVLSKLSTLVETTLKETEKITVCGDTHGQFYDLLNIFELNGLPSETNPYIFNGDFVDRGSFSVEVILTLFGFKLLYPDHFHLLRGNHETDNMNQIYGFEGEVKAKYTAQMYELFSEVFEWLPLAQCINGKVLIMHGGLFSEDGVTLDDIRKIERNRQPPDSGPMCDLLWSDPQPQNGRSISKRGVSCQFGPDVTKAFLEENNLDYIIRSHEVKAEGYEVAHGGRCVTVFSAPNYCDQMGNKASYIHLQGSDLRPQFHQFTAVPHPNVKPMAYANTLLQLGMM
Of the large screens only hits and unclear results are named; the others gave an inactive call. Shown are actives, neighbours in structure and some others; about 5.4% of the full set was active somewhere.

O=[N+]([O-])c1ccc(-c2ncc(-c3ccc(Br)cc3)o2)cc1	none (no result: ALR inh)
COc1ccc(-c2nc(CS(=O)CC(=O)N3CCN(C)CC3)c(C)o2)cc1 (centres undefined)	ALR inh 99
C#CCOCCOCCOCCNc1nc(N2CCN(C(=O)CCCCCCCCCCNC(=O)[C@H](CCCCN)n3cc(C[C@@H](C)CC)nn3)CC2)nc(N2CCN(C(=O)CCCCCCCCCCNC(=O)[C@H](CCCN=C(N)N)n3cc(C[C@@H](C)CC)nn3)CC2)n1	PP1 inh 67.5, CSC inhib 102.3 (no result: Calb FLC)
CC(C)(C)c1ccc(C(=O)NC(=S)NNC(=O)c2cccs2)cc1	ALR inh 98.2
Cc1ccc2nc(C)cc(N/N=C/c3ccccc3O)c2c1	ALR inh 99
CSc1ccccc1NC(=O)c1ccc(C)o1	none
COC(=O)C(C(=O)Nc1ccccc1C)C1CCCC1 (centres undefined)	none
O=C1NC(=S)S/C1=C/c1ccc(OC(=O)c2ccco2)cc1	none (no result: CSC inhib)
CCNC(=S)Nc1ccc(Cl)cc1	none
CN(C)c1ccc(C(O)P(=O)(OC2CCCCC2)OC2CCCCC2)cc1 (centres undefined)	ALR inh 97
CCn1c(-c2ccccc2O)n[nH]c1=S	ALR inh 92
O=C(/C=C/c1ccc2c(c1)OCO2)NCCSCc1ccc(Cl)cc1	CSC inhib 93
COc1ccc(OC)c(S(=O)(=O)Nc2cc3c4c(c2)CC(=O)N4CCC3)c1	none
O=C(CN1C(=O)NC2(CCCCC2)C1=O)Nc1ccc(N2CCCCC2)cc1	ALR inh 93 (no result: PP1 inh, Calb FLC, PP5 primary)
CCN1CCc2c(C#N)c(N3CCOCC3)nc(N3CCOCC3)c2C1	none (no result: ALR inh)
C#CCOCCOCCOCCNc1nc(N2CCN(C(=O)CCCCCCCCCCNC(=O)[C@@H](CCC(=O)O)n3cc(CCCCCN)nn3)CC2)nc(N2CCN(C(=O)CCCCCCCCCCNC(=O)[C@H](CO)n3cc(CCCSC)nn3)CC2)n1	none (no result: Calb FLC)
O=C(C1=C[C@@H]2[C@H]3C(=O)N(c4cccc(Cl)c4)C(=O)[C@H]3[C@@H](C(=O)c3ccc(Cl)cc3)N2C=C1)c1ccccc1	none
Cc1ccsc1/C=N\NC(=O)c1cc(C(C)(C)C)[nH]n1	ALR inh 89.4
CCOC(=O)c1c(/N=C/c2cc([N+](=O)[O-])ccc2O)sc(C)c1C	ALR inh 98
CCc1ccc(NC(=O)Cn2cnc3sc(C)c(S(=O)(=O)N4CCOCC4)c3c2=O)cc1	none
O=c1[nH]c(C2CCN(S(=O)(=O)c3ccc(S(=O)(=O)NC4CC4)cc3)CC2)nc2c1nnn2Cc1cccc(F)c1	none
Cc1[nH]c2ccccc2c1C(C[N+](=O)[O-])c1cccs1 (centres undefined)	none
COC(=O)c1ccccc1OCC(=O)N1CCN(c2ccc(F)cc2)CC1	none
O=C(Cn1cnc2ccccc2c1=O)OCCCCN1C(=O)c2ccccc2C1=O	none
COc1cc(/C=N/NC(=O)c2cc(-c3ccco3)nc3ccccc23)cc(OC)c1O	ALR inh 97
COc1ccccc1C(=O)Nc1nnc(-c2ccc(F)cc2)o1	none
CC(C)Oc1ccccc1OCCCCn1cnc2ccccc2c1=O	none
O=C1c2cccnc2C(=O)N1C1CCCCC1	none
COc1ccccc1NC(=O)c1ccc2c(c1)N(CC(=O)NC(C)(C)C)C(=O)C(C)(C)O2	none
COC(=O)c1ccc2c(c1)NC1=C(C(=O)CC(C)(C)C1)C(c1ccncc1)N2 (centres undefined)	none
CC(OC(=O)CCN=C1NS(=O)(=O)c2ccccc21)C(=O)Nc1ccc(N(C)C)cc1 (centres undefined)	ALR inh 99 (no result: Calb FLC)
CC(=O)Nc1ccc(SCC(=O)Nc2ccc3c(c2)OCCO3)cc1	ALR inh 98 (no result: PP1 inh, Calb FLC, PP5 primary)
COc1cc(C=O)ccc1OCc1ccc(Cl)nc1	none
CCc1cccc(C)c1NC(=S)NCc1ccc2c(c1)cc(C)n2C	Calb FLC 124 (no result: CSC inhib)
Cc1cccc(NCc2ccccc2O)c1C	ALR inh 99.5
COc1ccc(S(=O)(=O)N(Cc2cccs2)C2CCCC2)cc1	ALR inh 98.9
Cc1ccc(O)c(-c2[nH]ncc2C(=O)c2ccc(Br)cc2)c1	none
CN(CC(=O)Nc1c(Cl)cccc1Cl)C(=O)c1sccc1-c1ccccc1	none
Cc1ccc(S(=O)(=O)N2CCCCC2)cc1NC(=O)Cc1c[nH]c2ccccc12	none
O=C(NCc1ccc2c(c1)OCO2)C1CC(=O)N(c2ccc(O)cc2)C1 (centres undefined)	ALR inh 99.1
O=C(Cc1ccc(S(=O)(=O)N2CCOCC2)s1)Nc1ccccc1Br	none
COc1cc(/C=N/O)cc(Cl)c1OC	none
CC(C)Cn1c(-c2csc(C(C)C)c2)n[nH]c1=S	ALR inh 93.9
CCOC(=O)c1ccc(NC(=O)CN2C(=O)CN(C(C)=O)C2=S)cc1	ALR inh 99.4
O=C(C1CCCN(Cc2ccc(Br)cc2)C1)N1CCCCC1 (centres undefined)	ALR inh 90
COc1ccccc1NC(=O)C1=C(C)Nc2nnnn2C1c1ccncc1 (centres undefined)	none
CN=C(C)C1=C(O)C(C(=O)OC)C(C)(C)CC1=O (centres undefined)	none
COc1ccc(N2CCN(C(=O)c3ccc4c(c3)NC(=O)C(CSCc3ccc(C)cc3)N4)CC2)cc1 (centres undefined)	PP1 inh 19 (no result: CSC inhib)
CC(CCC(=O)O)C1CCC2C3CCC4C[C@H](O)CCC4(C)C3CC(=O)C12C (some centres undefined)	none
O=C(O)CCCCCn1c(SCC(=O)N2CCCC2)nc2ccsc2c1=O	none
Cc1cc(C)n(CCc2nc(-c3ccc(C)o3)cs2)n1	ALR inh 95.2
OCCCc1nc2ccccc2n1CCc1ccccc1	none
CC1CCN(S(=O)(=O)c2ccc(NC(=O)c3ccncc3)cc2)CC1	none
Oc1[nH]c2ccccc2c1C=NCC1CCCO1 (centres undefined)	ALR inh 98
O=C1CC(c2ccccc2)CC(O)=C1C=NCc1ccccc1Cl (centres undefined)	CSC inhib 84.4
COc1ccccc1-n1c(SCC(=O)Nc2ccc(Br)cc2)nc(O)cc1=O	ALR inh 99
CCN(CC)CCN(C(=O)c1cc2c(ccc3ccccc32)oc1=O)c1nc2cc3c(cc2s1)OCCO3	CSC inhib 91
CCOc1ccc2nc(-c3ccc(OC)c(OC)c3)cc(C(=O)O)c2c1	none
COc1ccccc1NC(=O)CSc1nncn1-c1ccccc1	ALR inh 98
CC(=O)N1CCN(CCS(=O)(=O)c2cc(Cl)ccc2Cl)CC1	none (no result: PP1 inh, Calb FLC, PP5 primary)
CCOC(=O)COn1c(=O)c(=O)n(O)c2ccccc21	ALR inh 100
O=C(Nc1nnc(SCc2ccc(Cl)cc2)s1)c1cnccn1	Calb FLC 80
CN(C)S(=O)(=O)c1cc(NC(=O)CN2CCN(c3ccc(O)cc3)CC2)ccc1Cl	ALR inh 100.2
Cc1cc(NCCCN2CCOCC2)n2nc(C)c(-c3ccc(F)cc3)c2n1	ALR inh 98.0
COc1ccccc1Nc1nc(C2(C)CCC(=O)O2)cs1 (centres undefined)	ALR inh 96
CS(=O)(=O)N(CC(=O)NCCSCc1c(F)cccc1Cl)c1ccc2c(c1)OCO2	none (no result: Calb FLC)
Cc1cc(=O)n(-c2ccc(C(=O)O)cc2)[nH]1	none
Cc1ccc(NCC(=O)N/N=C/c2ccc(OC(=O)c3ccco3)cc2)cc1	Calb FLC inconclusive, ALR inh 99
CCOC(=O)c1cc2sccc2n1CC(=O)N1CCCC1	Calb FLC 106
Nc1c(C(=O)Nc2nccs2)sc2nc(-c3cccs3)cc(C(F)(F)F)c12	none
CCOC(=O)CNc1ncnc2nc[nH]c12	none
O=c1cc(-c2ccc(Cl)cc2)oc(=O)[nH]1	none

Compound activity as filed in PubChem BioAssay.
